The list is not random: actives were taken first. Their share in the collection is about 4%.
KKLEB tox: cytotoxicity in KKLEB CF airway cells, primary screen, cytotoxicity control for CF NF-kB inhibitor project, cell-based, uHTS, fluorescence assay plates; KKLEB CF airway cells viability, ATPlite luminescence, overnight; hits give low values; cells stimulated with P. aeruginosa culture filtrate; activity change (cytotoxicity), % at 5 µM; 0.36% of 360,000 active;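 active means corrected activity change at or below -50% at 5 µM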
TROY signal inh: inhibitors of TROY-driven NF-kB signaling, primary screen, Q293 LMP1-TROYcd cells, NF-kB luciferase, uHTS. Q293 LMP1-TROYcd NF-kB luciferase reporter, 4 h. inhibition, % at 10 µM. 0.98% of 360,000 active;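 active means compounds whose plate-normalised and pattern-corrected inhibition of the luciferase reporter signal at the single screening dose is 50% or more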
TWEAK Fn14 block: inhibitors of TWEAK-Fn14 signaling, primary screen, luciferase reporter cells, uHTS. TWEAK-stimulated Fn14 reporter cells, luciferase luminescence, 8 h. inhibition, % at 10 µM. 2% of 360,000 active; in the data active means inhibition above about 50%
CF NFkB block: inhibitors of PAF-induced NF-kB signaling, primary screen, cell-based, GFP fluorescence, uHTS; KKLEB NF-kB-GFP reporter, GFP fluorescence overnight; AID 588850, 2011; inhibition, % at 5 µM; 0.86% of 360,000 active;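 active means at least 50% inhibition at 5 µM, scaled per plate between neutral and stimulator controls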;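 further: PAF is a Pseudomonas aeruginosa culture filtrate used as stimulus; plate controls were PAF-stimulated DMSO wells for no effect and unstimulated DMSO wells for full effect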
Peg3 promoter: Peg3 promoter-driven luciferase inhibitors, primary screen, cell-based, HeLa, luciferase luminescence; HeLa PEG-Prom luciferase reporter, overnight; AID 588405, 2011; inhibition, % at 20 µM; 1.7% of 360,000 active;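 active means inhibition of at least 50% at 20 µM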
HIF-2a block: HIF-2a reporter inhibitors, primary screen, luminescence, 786-0 RCC cells | 786-0 RCC cells HIF-2a reporter, luciferase luminescence, overnight | inhibition, % at 18.8 µM | 0.72% of 360,000 active;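 active means inhibition of the luminescence signal of 40% or more relative to plate controls, in a single-dose primary screen at 18.75 µM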
Starred values were filed as active, the others as inactive; x = not tested or not shown.

SMILES	KKLEB tox	TROY signal inh	TWEAK Fn14 block	CF NFkB block	Peg3 promoter	HIF-2a block
COc1cc(/C=C(\C#N)c2nc3ccccc3[nH]2)cc(Br)c1OCc1ccccc1	-7.0	-46.8	23.6	-2.4	53.3*	-5.8
Cc1ccc(C(=O)N2CCc3ccccc32)cc1NC(=O)c1ccco1	8.0	-2.6	89.0*	0.0	10.9	1.5
Cc1ccc(S(=O)(=O)NCCn2nc(C)cc2C)cc1	-4.8	-0.1	90.5*	-4.2	18.5	8.6
CN1CCN(C(=O)CC23CC4CC(CC(C4)C2)C3)CC1	5.3	-4.5	-15.8	-10.1	7.3	9.7
COc1ccc(C(CCN(Cc2ccc(OC)c(OC)c2)C(C)=O)C(C)C)cc1 (centres undefined)	-15.8	11.4	-5.9	18.5	15.5	7.1
O=C(Nc1cccc(O)c1)c1cc(-c2ccc3c(c2)OCO3)on1	-69.6*	64.3*	95.4*	0.2	34.2	-45.3
COc1ccc2cc(C=NS(=O)(=O)c3ccc(C)cc3)n(C)c2c1	-5.3	15.8	1.4	10.5	-8.5	3.8
O=C(COC(=O)COc1ccc(Br)cc1)NC1CCCCCC1	-1.2	78.9*	0.7	5.0	7.4	9.5
CCC(=O)OCC(=O)C1(OC(=O)CC)[C@H](C)C[C@H]2[C@H]3[C@H]([C@@H](O)C[C@@]21C)[C@@]1(C)C=CC(=O)C=C1C[C@H]3Cl (some centres undefined)	31.7	16.4	-40.0	69.0*	-9.2	28.1
O=C(Nc1nc2ccccc2s1)c1ccc(OCC2CCCO2)cc1 (centres undefined)	-5.3	77.9*	92.6*	-13.0	-33.2	-95.8
COc1ccc(CNC(=O)c2noc3c2CCCCC3)cc1	3.4	-45.3	-29.2	6.8	-132.3	-179.1
O=C1Cc2ccccc2C(=O)N1Nc1ccccc1	4.9	8.2	-2.5	-9.1	-6.1	5.1
Cc1cc(C(=O)Nc2nc3c(s2)CCCC3)no1	0.2	-2.1	60.5*	12.3	-120.9	-60.4
CCCCCCSc1ccc([C@H]2N[C@@](Cc3ccccc3)(C(=O)OC)[C@H]3C(=O)N(C)C(=O)[C@@H]23)cc1	-4.7	-0.4	0.5	-5.8	11.6	7.6
Cc1cc(C)cc(OCC(=O)OC/C(O)=C(\C#N)c2nc3ccccc3[nH]2)c1	0.3	-36.3	11.3	-18.8	31.6	-14.9
COc1ccc(/C=C2\SC(=NCc3ccccc3)NC2=O)cc1	-39.2	6.5	14.3	31.5	-18.7	-19.2
O=C(c1c[nH]c(C(=O)C(Cl)(Cl)Cl)c1)c1ccc(F)cc1Cl	8.5	-8.1	31.8	15.6	53.6*	-1.9
Cc1cc(/C=C2\SC(=Nc3ccc(F)cc3)NC2=O)c(C)n1-c1ccc(S(N)(=O)=O)cc1	0.9	-9.3	-13.2	23.2	8.9	11.9
O=C(Nc1nccs1)c1ccc2sc([C@H]3C[C@H](O)[C@@H](CO)O3)nc2c1	6.7	-33.8	0.2	9.8	-133.2	-162.3
Cc1csc(NC(=O)c2ccc(Br)s2)n1	1.6	-17.5	0.5	-23.4	-345.0	-164.5
Cc1c(NC(=O)c2ccc([N+](=O)[O-])o2)cccc1-c1nc2ncccc2o1	-31.2	12.7	23.5	96.5*	83.4*	33.4
CCC(CO)Oc1cc(NCc2ccncc2)c2ncn(C(C)C)c2c1 (centres undefined)	9.1	-14.0	5.0	-4.4	5.9	6.3
O=C1NC(=O)/C(=C/c2ccccc2OCc2ccccc2)S1	-10.1	55.0*	-13.2	5.1	20.5	10.4
COc1ccc(Br)cc1C(=O)Nc1cc(C)cc(C)c1	-0.6	-10.2	-17.0	12.6	8.4	7.4
O=C(O)c1cccc(NC(=O)C2CCCO2)c1 (centres undefined)	-2.5	-1.0	16.9	-7.6	7.5	26.5
SMILES	KKLEB tox	TROY signal inh	TWEAK Fn14 block	CF NFkB block	Peg3 promoter	HIF-2a block
CN(C)CCNC(=O)c1cccc(-c2cnc3c(NC=O)cc(-c4ccccc4F)cn23)c1	8.6	-9.6	-23.6	0.2	95.5*	-27.8
Cc1cccc(-c2nc3c(c(SCC(=O)N4CCOCC4)n2)Cc2c(CO)cnc(C)c2O3)c1	15.0	21.2	-2.1	12.1	67.6*	15.3
CCC(=O)Nc1ccc2c(c1)OCCO2	-2.3	14.3	34.7	3.3	-17.6	-2.2
CNc1ccc(/C=C(\C#N)c2ccccn2)cc1[N+](=O)[O-]	-9.6	-71.2	-58.0	-18.1	-186.7	-327.5
Cc1cccc(NC(=O)NNC(=O)c2cc3occc3[nH]2)c1C	5.8	-0.2	2.6	-11.3	-3.2	5.8
CCCCCn1cnnc1SCC(=O)c1c(N)n(C2CC2)c(=O)[nH]c1=O	7.9	-19.4	0.6	-2.9	-10.4	8.7
NC(=O)CN1CCN(Cc2ccc3c(c2)OCO3)CC1	4.6	16.7	-25.5	0.7	6.7	11.2
NC(=O)c1oc2ccccc2c1NC(=O)c1ccc([N+](=O)[O-])o1	-24.1	-9.3	44.4	62.3*	108.8*	15.6
C=CCn1c(O)c(C2=c3ccccc3=NC2=O)s/c1=N/c1nccs1	-12.7	-5.8	-32.9	9.9	40.6	-0.6
CC(=O)NNc1ncnc2c1cnn2-c1ccc(C)c(Cl)c1	-4.4	61.4*	72.5*	-2.0	-94.5	-114.8
CCCNc1nc(N)nc(-c2cc(Cl)ccc2OC)n1	1.1	2.0	11.8	-5.8	14.4	11.9
CCn1c(CSc2nccn2C)nc2cc(C(=O)O)ccc21	1.1	16.1	-8.1	4.3	6.5	7.2
C=CCC(O)(CC=C)C(C)N (centres undefined)	7.1	-3.3	-2.7	8.3	-1.4	14.2
CN(C)c1ccc(/C=N/NC(=S)NCc2ccco2)cc1	9.0	-30.7	-13.3	6.8	-66.6	-60.1
CCOC(=O)C(CC)Sc1nc2c(c(=O)[nH]c(=O)n2C)n1CCc1ccccc1 (centres undefined)	3.4	x	2.1	-3.7	7.7	11.2
COc1ccc(-c2csc(Nc3cc(C)ccn3)n2)cc1OC	2.7	-23.9	8.6	-7.0	-298.0	-308.5
Cc1ccc(/C(N)=N/OC(=O)c2ccc(Cl)cc2Cl)cc1	-28.9	60.6*	79.3*	-5.2	-120.6	-108.0
CCc1cccc(NC(=O)C2CCN(S(=O)(=O)c3ccc4[nH]c(=O)ccc4c3)CC2)c1	2.3	2.5	9.6	9.6	10.6	9.7
CC1CC(C)CN(S(=O)(=O)c2ccc(F)c(C(=O)NC3CCCCC3C)c2)C1 (centres undefined)	-4.2	17.1	17.5	10.4	11.6	15.4
N#CCCN1CCC(NC(=O)OCc2ccccc2)CCC1=O (centres undefined)	9.9	-1.4	1.6	-10.0	-6.6	13.4
O=C1C(c2ccccc2)=[N+]([O-])c2ccccc21	2.9	-39.5	18.2	21.5	88.1*	-75.3

Screening data: PubChem, Sanford-Burnham Center for Chemical Genomics
